Compound activity from PubChem.
A selection: hits, their analogues and other compounds. The true share with any hit is near 3.5%.
mHTT CaM bind – mutant huntingtin-calmodulin interaction inhibitors – biochemical, AlphaScreen, primary screen | P42858 | AlphaScreen His-mHTT/GST-CaM binding, luminescence | inhibition, % at 15 µM | 3.6% of 190,000 active
Pf apPOL inh – Pf-apPOL inhibitors, biochemical, fluorescence | 0.25% of 210,000 active | Plasmodium falciparum apicoplast DNA polymerase (apPOL) | inhibition, % at 10 µM | Recombinant Pf-apPOL, molecular beacon fluorescence, 1.5 h | AID 1794808, 2022
A number is an active result; 0 = inactive; - = not tested or not shown. Cut-off read from the data, not from the text of the source: active = inhibition above about 50%; inactive = the rest.

SMILES | mHTT CaM bind | Pf apPOL inh
COCC(=O)N1CCc2c(c(C(=O)NCc3ccccc3)nn2C)C1 | 0 | 0
CC(=O)N(C)c1ccc(NC(=O)CCCc2ccccc2)cc1 | 0 | 0
CN1[C@@H](c2ccccc2)COc2c(Cl)cccc2S1(=O)=O | 0 | 0
Cc1nc2c(ccc3sc(NC(=O)c4nc5ccccc5s4)nc32)s1 | 0 | 0
N#Cc1ccc(CN2CCCC(c3nc(-c4cccnc4)n[nH]3)C2)cc1 (stereo not given) | 0 | 0
Cc1cc(Cl)ccc1OC(C)C(=O)Nc1ccccc1F (stereo not given) | 0 | 0
O=C(Nc1ccc(N2CCCN(C(=O)c3ccccc3F)CC2)nc1)C1CC1 | 0 | 0
C=CCNC(=O)CN(c1ccc(C)cc1)S(=O)(=O)c1ccc(OC)cc1 | 0 | 0
Cc1nc2ncccn2c1-c1csc(Nc2cccc([N+](=O)[O-])c2)n1 | 0 | 0
CC(C)CC1C(=O)N(Cc2cn(Cc3ccco3)nn2)CCS(=O)(=O)N1Cc1ccc(-c2ccc(Cl)cc2)cc1 (stereo not given) | 0 | 0
COc1cccc(Nc2ccc3noc4c3c2C(=O)c2ccccc2-4)c1 | 58.0 | 0
Cc1cc(C2(c3ccc(O)c(C)c3)C(=O)Nc3c(C)cc([N+](=O)[O-])cc32)ccc1O | 86 | 0
COc1ccc(-c2cc(C(F)(F)F)n3nc(C(=O)Nc4nccs4)cc3n2)cc1 | 0 | 0
Cc1ccc([C@H]2C[C@@H](n3cc(C4CC4)nn3)[C@H](O)CN2Cc2cccs2)cc1 | 0 | 0
COc1ccc(-c2[nH]ncc2-c2cnc(C)s2)c(O)c1 | 0 | 0
COc1ccc(C2CC(=O)Oc3c(C(CCN4CCOCC4)c4cc(OC)c(OC)c(OC)c4)c(OC)cc(OC)c32)cc1 (stereo not given) | 0 | 0
O=C(NCc1ccccc1F)c1ccn2c(-c3ccc(F)cc3)nnc2c1 | 0 | 0
CC(=O)c1cccc(NS(=O)(=O)c2ccc3[nH]c4c(c3c2)CCCCC4)c1 | 99 | 0
CC1(C)C(C=C(Cl)Cl)C1C(=O)Nc1cccc(C(F)(F)F)c1 (stereo not given) | 53 | 0
O=C(c1ccc(Cl)cc1)N1CCN(c2ccc(Cl)cc2[N+](=O)[O-])CC1 | 0 | 0
CCN1C(=Cc2c3ccccc3cc[n+]2CC)C=Cc2ccccc21 | 63 | 0
CC(C)(Oc1ccc(Cl)cc1)C(=O)Nc1ccncc1 | 0 | 0
CCc1ccccc1NC(=O)N1CCc2cn(C)c3cccc(c23)C1 | 0 | 0
Cc1cccc(C)c1Nc1c(-c2ccccn2)nc2ncccn12 | 100 | 0
CC1=CC(C)C(CNCCN2CCNCC2)C(C)C1 (stereo not given) | 0 | 0
SMILES | mHTT CaM bind | Pf apPOL inh
N=c1ncn(Cc2ccccc2)c2nc(SCCOc3ccccc3)[nH]c12 | 0 | 0
C=CCSc1nc2c(c(=O)n1C1CCCCC1)C1(CCCCC1)Cc1ccccc1-2 | 0 | -
CCN(c1ccc(F)cc1)S(=O)(=O)c1cc(Br)cc2c1N(C(C)=O)C(C)C2 (stereo not given) | 0 | 0
COc1cccc(NC(=O)c2ccccc2Cl)c1 | 0 | 0
O=C(O)CN(C1CCCCC1)S(=O)(=O)c1ccc(Br)cc1 | 0 | 68
CCc1ccccc1N(C)C(=O)c1nn(-c2cccc(OC)c2)c(=O)c2ccccc12 | 0 | 0
O=C(C(Cc1ccccc1)N1C(=O)c2ccccc2C1=O)N1CCN(c2ccc(F)cc2)CC1 (stereo not given) | 50.9 | 0
COc1ccc(-c2nc3cc(NC(=O)c4ccco4)ccc3o2)cc1Cl | 0 | 0
CCOc1ccc(S(=O)(=O)N=C2C=C(Nc3ccc(O)cc3)C(=O)c3ccccc32)cc1 | 94 | 0
COc1ccc(CNc2ccc(F)c(Cl)c2)cc1 | 0 | 0
Cc1nc2ncccn2c1-c1csc(Nc2ccccn2)n1 | 73 | 0
COCCCNC(=O)CN1C(=O)/C(=C/c2ccc(C(F)(F)F)cc2)Sc2ccccc21 | 56.0 | 0
O=C(Nc1ccc(Cl)cc1)N(Cc1cccnc1)Cc1ccccc1Cl | 0 | 0
COc1cc(C(=O)N2CCN(C(=O)c3cccc(F)c3)CC2)cc(OC)c1OC | 0 | 0
O=C(Nc1nc(-c2nc3ccccc3s2)cs1)c1ccno1 | 0 | 0
O=C(NCC(O)(c1ccccc1)C1CC1)c1cc(=O)c2ccccc2o1 (stereo not given) | 0 | 0
Cc1sc2ccn(C)c(=O)c2c1C(=O)N1CCN(c2cccc(Cl)c2)CC1 | 96 | 0
O=[N+]([O-])c1ccc(N2CCOCC2)nc1 | 0 | 0
O=C1NC(=O)C2C1C1C=Cc3ccccc3N1C2C(=O)c1ccc(F)cc1 (stereo not given) | 52 | -
O=C(Nc1ccc(Cl)cc1F)c1cc(S(=O)(=O)N2CCC3(CC2)OCCO3)ccc1F | 0 | 0
Oc1c(C(Nc2cccc(C(F)(F)F)c2)c2ccccn2)ccc2cccnc12 (stereo not given) | 99.1 | 0
Cc1ccc2nc(Cc3ccccc3)c(NC(=O)C3CCCCC3)n2c1 | 53.9 | 0
COc1ccccc1Nc1nc(-c2ccncc2)cs1 | 0 | 0
O=C(c1ccc(OCC2CCCN(C(=O)c3ccncc3)C2)cc1)N1CCOCC1 (stereo not given) | 0 | 0
CC1CCCCC1NC(=O)Nc1cn(C)c2ccccc12 (stereo not given) | 0 | 0
SMILES | mHTT CaM bind | Pf apPOL inh
Cc1cc2[nH]c(C(=O)Nc3ccccc3Cl)c(CN3CCOCC3)c2s1 | 0 | 0
CCOc1c(/C=C(\C#N)c2nc3ccccc3[nH]2)cccc1OC | 0 | 0
COc1ccc(C2CC(=O)C3=C(C2)Nc2ccccc2NC3c2ccc(Cl)c([N+](=O)[O-])c2)cc1 (stereo not given) | 52 | 0
Cc1ccc(Cl)c2c1C(=O)c1ccccc1C2=O | 0 | 0
O=C(CSc1ccc2nnc(-c3ccccn3)n2n1)NCc1ccc2c(c1)OCO2 | 0 | 0
O=C(Nc1c2c(nn1-c1ccc(F)cc1)CS(=O)(=O)C2)c1cc2ccccc2oc1=O | 0 | 0
Cc1nc(CSc2ccc3nnc(-c4ccccn4)n3n2)cs1 | 76 | 0
O=C1c2ccccc2-c2onc3ccc(Nc4ccccc4)c1c23 | 0 | 0
CCNC(=O)C1CCN(c2nc3ccc(-c4ccccc4)nc3s2)CC1 | 0 | 0
COc1cc(/C=C2/C=C(c3ccc(Cl)cc3)OC2=O)c([N+](=O)[O-])cc1OC | 0 | 0
CC(=O)c1ccc(C(=O)Nc2cccc(-c3nc4ccccc4[nH]3)c2)cc1 | 0 | 0
COc1ccc(N2CCN(c3ncc4c(n3)CCN(Cc3ccc(F)cc3)C4)CC2)cc1 | 57 | 0
NS(=O)(=O)c1ccc(N2CCOCC2)c([N+](=O)[O-])c1 | - | 0
CC(C)Cc1ccc(-c2csc(Nc3ccc4c(c3)OCO4)n2)cc1 | 67 | 0
CC(=O)N1N=C(c2c(-c3ccccc3)c3cc(Cl)ccc3[nH]c2=O)CC1c1ccc(Cl)cc1 (stereo not given) | 100.0 | 0
CC(C)CNC(=O)C1CCN(c2cc(N3CCOCC3)ncn2)CC1 | 0 | 0
C#CCNC(=O)c1nnc(N2CCN(c3ccccc3Cl)CC2)c2ccccc12 | 0 | 0
COc1ccc(C(=O)Nc2nnc(C3CC(=O)N(c4ccc(F)cc4)C3)o2)cc1OC (stereo not given) | 54 | 0
